High-throughput results as filed in PubChem.
IL-1B inflam inh: inhibitors of inflammasome signaling (IL-1 beta secretion). hit rate 4.7% among 360,000. THP-1 LPS/ATP IL-1B secretion, AlphaLISA, 16 h; active compounds read low. activity change, % at 57.5 µM; in the data active = activity change below about -50%; inconclusive = mostly about -30% to -49%
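THP-1 cells pretreated 1 hr with compounds (up to 57.5 uM final), then stimulated with LPS (250 ng/mL final) plus ATP (1.25 mM final); secreted IL-1B measured by AlphaLISA after 16 hr, decreased signal indicating inhibition.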
TDP1 cell noCPT: qHTS for Inhibitors of human tyrosyl-DNA phosphodiesterase 1 (TDP1): qHTS in cells in absence of CPT; Potency, µM (top dose mostly 46.2 µM), for the others: top-dose activity change, negative = growth inhibition, hits mostly inhibitors; DT40 Tdp1-/- hTDP1 cells, no CPT, ATP luminescence, 48 h; hit rate 15% among 420,000; note: potency is the fitted concentration of half-maximal effect; nearly all actives have a fitted effect of over 55% in size
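Compound effects on proliferation are scored in DT40 Tdp1-/-;hTDP1 cells in the absence of CPT. ATP levels (CellTiter-Glo luminescence) are recorded after a ≥48 hr, 37 °C incubation.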
TDP1 cell CPT: growth inhibition of DT40 Tdp1-/-;hTDP1 cells with camptothecin (screen for TDP1 inhibitors) | hit rate 12% among 420,000 | Potency, µM (top dose mostly 46.2 µM), inactives show top-dose activity change, negative = growth inhibition, actives largely listed as inhibitors | chicken DT40 Tdp1-/-;hTDP1 cells + 20 nM CPT, ATP luminescence, 48 h | AID 686979; note: potency is the fitted concentration of half-maximal effect; nearly all actives have a fitted effect of over 55% in size
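Chicken DT40 Tdp1-/- cells stably complemented with human TDP1 were seeded at 400 cells/well in medium containing 20 nM camptothecin, exposed to pin-transferred compounds, and grown at 37 °C for at least 48 hr. Viability was read as ATP luminescence.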
HT1080-NT tox: kills 2HG-producing HT-1080-NT fibrosarcoma cells | HT-1080-NT fibrosarcoma viability, CellTiter-Glo ATP luminescence, 48 h | Potency, µM (series often up to 46.1 µM), without a hit: top-dose activity, negative = less viability, most hits filed as cytotoxic | hit rate 1.6% among 360,000;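 note: NT is the 2HG producing partner of a matched IDH1 knockdown line; potency is the fitted concentration of half-maximal effect; 0% = DMSO-treated cells and -100% = media-only wells without cells; nearly all actives have a fitted effect of over 55% in size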
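Fibrosarcoma NT cells, 750 per well in 5% FBS RPMI, were exposed to compound for 48 hours. Viability: CellTiter-Glo luminescence.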
HT1080 IDH1KD tx: kills HT-1080 cells with IDH1 knockdown; HT-1080 IDH1 knockdown viability, ATP luminescence, 48 h; Potency, µM (doses to about 46.1 µM), inactives show at the highest dose activity, negative = toxicity, hits mostly cytotoxic; hit rate 2% among 360,000; AID 686971;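 note: potency is the fitted concentration of half-maximal effect; 0% = DMSO wells and -100% = cell-free medium wells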
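In this qHTS, HT-1080 cells depleted of IDH1 are exposed for 48 h at 37 °C to compound titrations. Toxicity is scored from CellTiter-Glo luminescence, with DMSO as full viability and medium alone as none.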
uPA generation: inhibitors of cell surface uPA generation | Potency, µM (titrated, usually from 38.3 µM), for inactives: top-dose activity change, negative = inhibition, hits mostly inhibitors | hit rate 0.31% among 330,000 | cell surface uPA generation assay, qHTS | AID 540303; active = well fitted inhibition curve with a large enough effect; inconclusive = small, poorly fitted or top-dose-only effect; inactive = no such curve, though single readings can be large or run the other way; tested in mouse RAW 264.7 cells; note: potency is the fitted concentration of half-maximal effect; nearly all actives have a fitted effect of over 55% in size
Active calls of the source: *; ? = inconclusive; · = no result given; [ ] = dose if it differs, or a comment. This is a sample that favours compounds with a hit; in the whole collection about 19% have one here. Unless noted, calls come from the whole dose curve; as a rule, active = well fitted curve in the direction sought with a large enough effect; inconclusive = small, poorly fitted or top-dose-only effect, or another doubt; inactive = no such curve, though single readings can be large; an effect the other way counts as inactive or inconclusive. Unless noted, % is set by controls: 0 for no effect and ±100 for the full control effect.

SMILES | IL-1B inflam inh | TDP1 cell noCPT | TDP1 cell CPT | HT1080-NT tox | HT1080 IDH1KD tx | uPA generation
C=C1C(=O)OCC2C(C(=O)O)=CC3C(C)C(C)=CC123 (centres undefined) | -70* | 18µM* | 18µM* | -11% | ? | ·
O=C(O)c1ccccc1C(=O)Nc1ccc(S(=O)(=O)NC2CCCCC2)cc1 | 17 | -4% | -6% | 8% | 10% | -3%
CCN(C(=O)c1oc2ccc(S(=O)(=O)N3CCCCCC3)cc2c1C)c1ccccc1 | · | 15µM* | 23µM* | · | · | ·
Cc1ccc(-n2ncc3c2CCCC3NC(=O)c2ccccc2N2CCOCC2)cc1C (centres undefined) | -15 | ? | 16µM* | -7% | 2% | 24%
Cn1nc(C(=O)NCC(=O)Nc2ccc(F)c(F)c2)ccc1=O | 16 | 2% | -8% | -2% | -3% | ·
Cn1c(SCC(=O)Nc2ccccc2)nnc1-c1ccc2nonc2c1 | -10 | -26% | 4% | 6% | -2% | 4%
O=C(CCc1ccc(S(=O)(=O)NCc2ccccc2)cc1)N1CCN(Cc2ccc3c(c2)OCO3)CC1 | ? | ? | 32µM* | -3% | -6% | ·
Cc1ccc(-c2cc(C(=O)N3CCN(C(=O)c4ccco4)CC3)[nH]n2)c(C)c1 | -2 | -20% | -27% | 5% | 0% | 4%
CCC(=O)c1ccc(NC(C)=O)cc1O | -16 | -13% | -15% | 6% | 5% | -3%
CC1CC(C)CN(c2nc(N(C)c3ccccc3)nc(N)c2[N+](=O)[O-])C1 (centres undefined) | 50 | 13µM* | ? | -20% | -25% | -9%
COc1ccc(Br)cc1C(=O)Nc1ccc(NC(=O)c2ccco2)cc1 | -1 | -11% | -14% | 11% | 8% | 3%
Cn1nc(C(F)(F)F)c2cc(NC(=O)OCc3ccc(C(C)(C)C)cc3)sc21 | -87* | -24% | -17% | 1% | -8% | 6%
Cc1ccc(CSCCNS(=O)(=O)c2ccccc2)cc1 | 0 | 29µM* | -23% | -5% | -3% | 3%
O=C(Nc1ccc2c(c1)OCO2)C1CC(=O)N(c2ccc3c(c2)OCCO3)C1 (centres undefined) | 26 | -3% | 9% | 14% | 3% | -1%
O=C(CNc1cccc2ccccc12)N/N=C/C(Br)=C/c1ccccc1 | -28 | 10µM* | 12µM* | ? | ? | -22%
CCOc1ccc(-c2nnc3sc(-c4ccccc4OC)nn23)cc1 | -14 | -6% | -13% | 13% | 0% | ·
COC(=O)c1ccc(NC(=O)CSc2nccn2CCc2ccccc2)cc1 | 3 | 18µM* | ? | 3% | 7% | 2%
CCc1ccc(NCc2cccn2-c2nnc(N3CCCCCC3)s2)cc1 | · | 16µM* | 21µM* | · | · | ·
N#Cc1ccc(/C=C/C(=O)c2ccco2)cc1 | -29 | 10µM* | 9.2µM* | -3% | -5% | -5%
CSc1ncccc1C(=O)Nc1cccc(S(=O)(=O)N2CCCCC2)c1 | 10 | 15µM* | ? | -4% | 0% | -24%
O=C(Nc1ccc2nc3n(c(=O)c2c1)CCCCC3)c1c(F)ccc([N+](=O)[O-])c1F | -102* | 2.3µM* | 2.6µM* | 9.2µM* | 15µM* | 17%
O=c1cc(-c2ccc(F)cc2)nc(SCc2nc(-c3ccc(Cl)cc3)no2)[nH]1 | · | -22% | -17% | · | · | ·
CCCS(=O)(=O)NC(=O)C1(C)CCCN(C(=O)c2cccc(Cl)c2)C1 (centres undefined) | -10 | -12% | 17% | ? | 13% | ·
Cc1cccc(NC(=O)Cn2c(SCC(=O)NCc3ccccc3)nc3ccccc32)c1C | · | -25% | -14% | · | · | ·
COc1cccc(C(O)c2nc(-c3cncnc3)cs2)c1 (centres undefined) | -18 | -14% | -28% | 3% | 0% | ·
SMILES | IL-1B inflam inh | TDP1 cell noCPT | TDP1 cell CPT | HT1080-NT tox | HT1080 IDH1KD tx | uPA generation
COc1ccccc1CNC(=O)c1cnc(SC)nc1C | · | 15µM* | 23µM* | · | · | ·
CCNc1nc(NCC)n2c(SC(C(=O)Nc3cc(Cl)cc(Cl)c3)c3ccccc3)nnc2n1 (centres undefined) | 38 | 16µM* | 23µM* | 0% | 1% | -1%
COc1ccc(C2CC(c3cccs3)=NN2C(=O)CCCC(=O)O)cc1OC (centres undefined) | -13 | 3% | 3% | -1% | -3% | ·
O=C(O)COn1c(-c2ccccc2)nc2ccc(Cl)cc21 | -4 | -10% | 27% | -2% | 1% | -6%
CS(=O)(=O)c1ccc(S(=O)(=O)N2CCN(C(=O)C(O)c3ccccc3)CC2)cc1 (centres undefined) | -2 | 0% | -4% | 22% | 9% | ·
CCOc1ccc(CCNC(=O)Cn2ncn3c(cc4ccccc43)c2=O)cc1OCC | · | -26% | -10% | · | · | ·
Cc1ccc(C(=O)NCC2CCCN2S(=O)(=O)c2ccc(C)cc2)cc1 (centres undefined) | -14 | ? | ? | -22% | -23% | 0%
O=C(Cn1c(=O)c2cccn2c2ccccc21)NCc1ccccc1F | · | ? | -18% | · | · | ·
CCOC(=O)C1CCCN(CCc2ccccc2)C1 (centres undefined) | -9 | -4% | -6% | 5% | 6% | 6%
CCCOCc1ccc(O)c2ncccc12 | -8 | 0.58µM* | 0.82µM* | -11% | ? | -16%
O=C(Nc1ccc(S(=O)(=O)N2CCCC2)cc1)C1CCN(S(=O)(=O)c2ccc(F)cc2)CC1 | 0 | 18µM* | ? | -16% | -59% | -7%
CNC(C)C#Cc1ccc2sc3cccc(OC)c3c(=O)c2c1 (centres undefined) | -80* | 15µM* | ? | -2% | 5% | ?
CCCNC(=O)c1cc(C2CCCCN2S(=O)(=O)Cc2cccc(C(F)(F)F)c2)on1 (centres undefined) | -9 | -59% | -29% | -10% | 10% | ·
Cc1ccc2nc3c(c(N)c2c1)CCN3c1ccccc1 | -77* | 18µM* | 16µM* | -25% | -22% | -8%
CCS(=O)(=O)N1CCC2(CC1)OCCN2S(=O)(=O)c1ccc(C)cc1 | 18 | -25% | -5% | 4% | 0% | -2%
O=c1c(-c2cccc(Cl)c2)nc2cncnc2n1Cc1ccccc1Cl | · | 11% | 22% | · | · | ·
N#Cc1cnc2c(-c3ccccc3)c(-c3ccccc3)nn2c1N | 3 | 18µM* | 23µM* | -1% | -23% | -2%
COc1ccccc1NC(=S)N(Cc1cccs1)C1CCCC1 | -63* | 6.5µM* | ? | -1% | -6% | 2%
